Among the data in PubChem BioAssay AID485317 (Broad Institute, 2010) are inhibition values, retold here.

SMILES strings stand for the structures. In all, about 290,000 compounds went through this assay and about 11,000 (3.8%) were called active. What follows is part of a selection rich in actives, with near analogues and random picks from the rest. Values without a mark were called inactive.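 The calls were made as follows: active = mean replicate inhibition above about 79%, with every replicate also reaching it (limit read from the data); inconclusive = only one of the two criteria met; inactive = mean below limit and not every replicate reaching it.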

As usually defined, the inhibition is the change of the read-out against control, counted positive when it falls.

Chain of FAD-linked sulfhydryl oxidase ALR (Homo sapiens) (P55789 whole entry, looked up): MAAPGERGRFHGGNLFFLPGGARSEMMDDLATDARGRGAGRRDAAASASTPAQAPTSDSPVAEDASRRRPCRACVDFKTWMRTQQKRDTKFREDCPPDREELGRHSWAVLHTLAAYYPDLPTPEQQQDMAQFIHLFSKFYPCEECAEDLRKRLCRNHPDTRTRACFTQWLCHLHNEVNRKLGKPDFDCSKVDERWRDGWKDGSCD

This assay addresses FAD-linked sulfhydryl oxidase ALR (Homo sapiens) (UniProt P55789). The assay can be described thus: inhibitors of human ALR sulfhydryl oxidase, primary screen, biochemical, H2O2 detection, HRP-luminol luminescence, single point (AID 485317). To be noted: purified ALR, DTT oxidation, stronger effect = higher value, concentration not given here.
As for `O=C(Nc1ncccc1O)c1ccc(S(=O)(=O)N2CCCCCC2)cc1`, the inhibition is -12.4%. For the molecule `Cc1cc(N2CCCC2)ccc1NC(=O)COc1ccc(Cl)cc1`, the inhibition was -0.012%. The figure for `CCN(CC(=O)Nc1cc(Cl)ccc1C)C(=O)Cn1c(=O)cnc2ccccc21` is 0.937%; for `C[C@@H]1CN([C@H](C)CO)C(=O)c2cc(NC(=O)NC3CCCCC3)ccc2O[C@H]1CN(C)S(C)(=O)=O` it is 0.076%. The figure for `O=C(C1CCN(Cc2ccc(Cl)cc2)CC1)N1CCN(Cc2ccc3c(c2)OCO3)CC1` is -2.64%.

Consider `Cc1ccc(S(=O)(=O)N2CCN(C(=O)c3cccs3)CC2)cc1`, for which the inhibition is -6.58%.

`O=C1NC(Cc2ccc(O)cc2)c2nc3ccc(Cl)cc3c(=O)n2-c2ccccc21` (stereo unspecified): the inhibition was 1.75%.

As to `CC(Oc1ccc(F)cc1)C(=O)Nc1cc(S(=O)(=O)N2CCOCC2)ccc1N1CCN(C)CC1` (stereo unspecified), the inhibition was 24.9%. The figure for `O=C(CCNC(=O)c1ccc(Br)cc1)NCC(c1ccco1)N1CCCCC1` (stereo unspecified) is 1.52%; for `Nc1nonc1-n1nnc(C(=O)N/N=C/c2ccccc2O)c1CN1CCCC1` it is -0.481%. The figure for `CCc1ccc(NC(=O)CSc2nc3ccccc3c(=O)n2CCN2CCOCC2)cc1` is 98.6% (active).

On to `CCCCN1C(=O)/C(=C2/C=CC=CN2C)SC1=S`, for which the inhibition is 99% (active). With `Cc1ccc(NC(=O)NC2CCCCC2)cc1S(=O)(=O)N1CCOCC1` the figure was 74.4%; with `CSc1ncccc1C(=O)NCC(c1ccco1)N1CCCCC1` (stereo unspecified), -3.83%; with `Cc1ccc(C2(C)NC(=O)N(CC(=O)N3CC(=O)Nc4ccccc43)C2=O)cc1` (stereo unspecified), 0.292%. The figure for `CC(C)n1cnc2c(NCc3ccccc3)cc(N[C@@H](CO)Cc3ccccc3)cc21` is -30.8%; for `Cc1onc(-c2ccccc2)c1C(=O)NNC(=S)NC(=O)c1ccc(F)cc1` it is 93.4% (active). The figure for `O=C(COc1ccc(F)cc1Br)NCC1COc2ccccc2O1` (stereo unspecified) is -3.27%; for `CCOC(=O)[C@H]1[C@H]2COc3ccc(C)cc3[C@@H]2N2C(=O)CN(Cc3ccc(F)cc3)C(=O)[C@@]12C` it is -13.6%. Regarding `Cc1cc(C(=O)OCC(=O)Nc2ccccc2Cl)c(C)o1`, the inhibition was -4%. The figure for `CC(C)NC(=O)c1ccc(Sc2ccccc2)c([N+](=O)[O-])c1` is 5.17%. `Cc1ccc(S(=O)(=O)N2CCN(C(=O)Cc3sc(C)nc3-c3ccc(F)cc3)CC2)c(C)c1`: the inhibition was -12.2%.

For `O=C(c1ccc(Cl)cc1)c1cnc(Nc2ccccc2)s1`, the inhibition is 24.8%. The figure for `COc1ccc(CNC(=O)C2CCCC2)cc1` is -0.518%. With `S=C(NCCc1ccccc1)NCc1ccccc1Cl` the figure was 5.1%; with `Cc1ccc(CS(=O)(=O)c2ncc(Cl)c(C(=O)Nc3nnc(C)s3)n2)cc1`, 97.5% (active); with `Cc1ccc(NC(=O)CN(C)C(=O)c2ccc(Cl)c(S(=O)(=O)NCc3ccco3)c2)cc1`, -3.45%. Consider `CCCOc1ccc(Cn2ccnc2)cc1[N+](=O)[O-]`, for which the inhibition was -2.35%. Take `COc1cccc(NC(=O)Cn2c3ccccc3c3nc4n(c(=O)c32)CCS4)c1`: the inhibition is 85.8% (active).

Take `COc1ccc(OC)c(S(=O)(=O)Nc2c(C)nn(C)c2C)c1`: the inhibition was -0.73%. The figure for `COc1ccccc1C(=O)Nc1ccccc1C(=O)Nc1ccccc1` is 4.88%. With `COc1ccc(NC(=O)CSc2nnc(-c3cccs3)n2Cc2ccco2)cc1OC` the figure was -13.2%; with `Cn1c(SCC(=O)N/N=C/c2ccc(O)c(O)c2)nc2ccccc21`, 98.9% (active). With `Brc1ccc(CN2CC[C@H]3C=CCc4cccc(c43)C2)cc1` the figure was -17.1%. With `CC1(C)O[C@H]2CC(=O)OCC23[C@H]2CC[C@@]4(C)[C@H](c5ccoc5)OC(=O)[C@H]5O[C@]54[C@]2(C)C(=O)C[C@@H]13` (stereo partly specified), the inhibition was -10.7%. Regarding `COc1ccc(CNC(=O)C2(CC3CC(c4ccccc4)=NO3)CCN(C(=O)c3cccc(O)c3)CC2)cc1` (stereo unspecified), the inhibition was -2.44%. Regarding `CC(=N\NC(=O)c1cc(Br)ccc1O)/C(=N/O)C(=O)Nc1ccccc1`, the inhibition was 85.8% (active). The figure for `Cc1cccc(NC(=O)COC(=O)CCc2ccccc2)c1C` is -8.62%; for `O=C(CNC(=O)c1cccnc1)N/N=C/c1cccnc1` it is -3.02%; for `O=C(CSc1nc(-c2ccccc2)cs1)Nc1cccc([N+](=O)[O-])c1` it is 98% (active).

Take `CCC1(C)NC(=O)N(CC(=O)N2CCN(c3cccc(Cl)c3)CC2)C1=O` (stereo unspecified): the inhibition is 1.58%.

Take `Cc1cc(C)cc(OCc2nnc(SCC(=O)Nc3ccccc3)o2)c1`: the inhibition was 5.24%. Regarding `COc1ccc(-c2c(-c3cc(OC)cc(OC)c3)n(C)c3ccc(-c4ccn[nH]4)cc23)cc1`, the inhibition was -7.81%.

Regarding `COc1ccc(NC2CCCN(C(=O)c3ccncc3)C2)cc1` (stereo unspecified), the inhibition was 95.8% (active). For `O=C(Nc1ccc(S(=O)(=O)N2CCCCC2)cc1)C1CCN(C(=O)c2ccc(F)cc2)CC1`, the inhibition is -0.325%. `Cc1ccc(OCC(=O)Nc2ccccc2C(=O)NC2CC2)cc1`: the inhibition is -2.04%.

As to `COc1cc(OC)cc(-c2c(C#Cc3ccsc3)c3cc(-c4ccc(OC)cc4F)ccc3n2C)c1`, the inhibition is -17.2%.

Take `CCCCn1c(N)c(N(CCC(C)C)C(=O)c2ccc(COc3ccccc3)o2)c(=O)[nH]c1=O`: the inhibition was 0.673%. The figure for `CC(C)C1N=C2c3ccccc3N=C(SCC(=O)c3ccc(O)c(O)c3)N2C1=O` (stereo unspecified) is 99.7% (active); for `Cc1ccc(S(=O)(=O)NCCC(=O)NC2CCN(Cc3ccccc3)CC2)cc1` it is 6.19%; for `O=C(CNC(=O)c1ccccc1F)OCC(=O)c1c[nH]c2ccccc12` it is -4.95%. The figure for `CCOCc1c(C(=O)N2CCN(Cc3ccc(Br)s3)CC2)oc2ccccc12` is 1.34%. The figure for `COc1cc(/C=N/NC(=O)CCc2n[nH]c(=O)[nH]c2=O)ccc1O` is 99.3% (active); for `CSCC[C@H](NC(=O)N1CCn2c1nc1ccccc12)C(=O)NCc1ccc2c(c1)OCO2` it is -4.75%; for `O=C(Cc1ccccc1)Nc1ccc(NC(=O)c2cccnc2)cc1` it is -3.14%. `CCN(CC)S(=O)(=O)c1ccc2[nH]c(=O)cc(C(=O)N(C)C3CCS(=O)(=O)C3)c2c1` (stereo unspecified): the inhibition is -1.56%. The figure for `Cc1ccc(NC(=O)CSc2nc(CSc3ccc(C)cc3)cc(=O)[nH]2)cc1` is 6.9%.

As for `CC(=O)NC12CC3CC(C1)CC(C(=O)N1CCN(C(=O)c4ccco4)CC1)(C3)C2`, the inhibition was -2.95%.

Turning to `O=C(COc1ccc(Br)cc1F)NCC1(N2CCCCC2)CCCCC1`, the inhibition was 2.53%. The figure for `CCN(CC)c1ccc(/C=N/NC(=O)CNC(=O)c2cccnc2)cc1` is 98.6% (active); for `CCOc1ccc(NS(=O)(=O)c2ccc(C(=O)NCC(c3ccccc3OC)N3CCCC3)cc2)cc1` (stereo unspecified) it is 0.447%.
